# Experimental data published in PMC7862700, “An all-to-all approach to the identification of sequence-specific readers for epigenetic DNA modifications on cytosine”.
# Target: CRX (Homo sapiens, UniProt O43186 1-299)
# Test: DAPPL (digital affinity profiling via proximity ligation, sequencing); 10 mM Tris-HCl pH 7.5, 50 mM NaCl, 1 mM DTT, 4% glycerol, room temperature, 30 min; GST-TFs on glutathione beads, 16-mer random dsDNA library, 0.1% formaldehyde crosslink after washing; high values mean tight binding
# Settings: protein: recombinant; tags: N-terminal GST; dsDNA, one strand shown
# In short: (§1)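 Yeast served to express human transcription factors as GST fusions, which were then captured on glutathione beads and labelled with DNA barcodes. Pooled with a tag-only sample, they were incubated with 200 nmole of a 16-mer random double-stranded DNA library for 30 min at room temperature in Tris/NaCl/DTT/glycerol buffer, washed, crosslinked with 0.1% formaldehyde, ligated by proximity, amplified by PCR and sequenced. Dividing each hexamer's read frequency for a factor by its frequency for the tag-only sample gives the binding signal.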
# Chain of CRX (O43186 whole entry): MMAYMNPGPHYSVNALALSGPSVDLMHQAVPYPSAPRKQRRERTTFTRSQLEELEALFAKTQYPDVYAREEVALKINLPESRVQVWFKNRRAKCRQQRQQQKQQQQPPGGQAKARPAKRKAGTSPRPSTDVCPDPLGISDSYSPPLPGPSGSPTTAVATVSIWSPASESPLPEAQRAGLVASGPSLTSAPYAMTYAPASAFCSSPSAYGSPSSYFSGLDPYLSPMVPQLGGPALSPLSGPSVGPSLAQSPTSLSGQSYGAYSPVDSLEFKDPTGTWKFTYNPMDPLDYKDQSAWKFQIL
row,Sequence,binding signal
1,GTTGAT,"1.1 fold enrichment (6-mer frequency, TF over GST control)"
2,GGTTTT,"1.19 fold enrichment (6-mer frequency, TF over GST control)"
3,AAAGCG,"1.14 fold enrichment (6-mer frequency, TF over GST control)"

# Target: ETV1 (Homo sapiens, UniProt P50549 1-477)
# Test: as above
# Settings: protein: recombinant; tags: N-terminal GST; dsDNA, one strand shown
# In short: as §1
# Chain of ETV1 (P50549 whole entry): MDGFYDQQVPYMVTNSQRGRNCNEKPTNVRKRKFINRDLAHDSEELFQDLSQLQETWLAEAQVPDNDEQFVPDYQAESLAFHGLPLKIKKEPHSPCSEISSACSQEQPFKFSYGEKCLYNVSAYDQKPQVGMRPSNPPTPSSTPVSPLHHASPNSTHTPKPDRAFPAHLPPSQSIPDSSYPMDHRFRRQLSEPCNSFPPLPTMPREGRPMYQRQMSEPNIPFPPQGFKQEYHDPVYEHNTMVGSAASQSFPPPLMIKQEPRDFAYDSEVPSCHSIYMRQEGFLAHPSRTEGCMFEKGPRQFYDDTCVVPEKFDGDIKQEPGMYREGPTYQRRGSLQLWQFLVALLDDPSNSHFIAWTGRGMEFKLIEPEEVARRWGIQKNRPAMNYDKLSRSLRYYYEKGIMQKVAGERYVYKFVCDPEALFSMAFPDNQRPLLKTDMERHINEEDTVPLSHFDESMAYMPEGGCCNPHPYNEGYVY
row,Sequence,binding signal
1,GTCTAC,"1.19 fold enrichment (6-mer frequency, TF over GST control)"
2,GCCCCA,"1.03 fold enrichment (6-mer frequency, TF over GST control)"
3,CGCCCG,"1.13 fold enrichment (6-mer frequency, TF over GST control)"
4,AAGGCA,"1.1 fold enrichment (6-mer frequency, TF over GST control)"
5,TGGTGC,"1.06 fold enrichment (6-mer frequency, TF over GST control)"
6,CATACG,"1.06 fold enrichment (6-mer frequency, TF over GST control)"
7,AAGGGT,"1.05 fold enrichment (6-mer frequency, TF over GST control)"
8,TTGCCG,"1.09 fold enrichment (6-mer frequency, TF over GST control)"
9,ACATGG,"1.14 fold enrichment (6-mer frequency, TF over GST control)"
10,GTTGAT,"1.09 fold enrichment (6-mer frequency, TF over GST control)"
11,ATGCCG,"1.11 fold enrichment (6-mer frequency, TF over GST control)"
12,ACCACC,"1.02 fold enrichment (6-mer frequency, TF over GST control)"
13,GCGCGC,"1.09 fold enrichment (6-mer frequency, TF over GST control)"
14,GTCCCA,"1.14 fold enrichment (6-mer frequency, TF over GST control)"
15,CCGATG,"1.1 fold enrichment (6-mer frequency, TF over GST control)"
16,GCTGCC,"1.19 fold enrichment (6-mer frequency, TF over GST control)"

row,Sequence,binding signal
1,TCAACA,"1.06 fold enrichment (6-mer frequency, TF over GST control)"
2,ACCACA,"1.09 fold enrichment (6-mer frequency, TF over GST control)"
3,TGGACC,"1.08 fold enrichment (6-mer frequency, TF over GST control)"
4,GCCCAC,"1 fold enrichment (6-mer frequency, TF over GST control)"
5,CGGCCT,"1.05 fold enrichment (6-mer frequency, TF over GST control)"
6,GGTTTT,"1.15 fold enrichment (6-mer frequency, TF over GST control)"
7,CCACCT,"1.07 fold enrichment (6-mer frequency, TF over GST control)"
8,TTGGTC,"1.17 fold enrichment (6-mer frequency, TF over GST control)"
9,GGGTTC,"1.08 fold enrichment (6-mer frequency, TF over GST control)"
10,ACGTTG,"1.06 fold enrichment (6-mer frequency, TF over GST control)"
11,CCACAC,"1.1 fold enrichment (6-mer frequency, TF over GST control)"
12,TGGTCA,"1.02 fold enrichment (6-mer frequency, TF over GST control)"
13,AAAGCG,"1.05 fold enrichment (6-mer frequency, TF over GST control)"
14,ATGGTG,"1.11 fold enrichment (6-mer frequency, TF over GST control)"
15,TGCTGC,"1.13 fold enrichment (6-mer frequency, TF over GST control)"
16,CATCGC,"1.06 fold enrichment (6-mer frequency, TF over GST control)"

# Target: T1, ERF (Homo sapiens, UniProt P50548 1-548)
# T1 sequence: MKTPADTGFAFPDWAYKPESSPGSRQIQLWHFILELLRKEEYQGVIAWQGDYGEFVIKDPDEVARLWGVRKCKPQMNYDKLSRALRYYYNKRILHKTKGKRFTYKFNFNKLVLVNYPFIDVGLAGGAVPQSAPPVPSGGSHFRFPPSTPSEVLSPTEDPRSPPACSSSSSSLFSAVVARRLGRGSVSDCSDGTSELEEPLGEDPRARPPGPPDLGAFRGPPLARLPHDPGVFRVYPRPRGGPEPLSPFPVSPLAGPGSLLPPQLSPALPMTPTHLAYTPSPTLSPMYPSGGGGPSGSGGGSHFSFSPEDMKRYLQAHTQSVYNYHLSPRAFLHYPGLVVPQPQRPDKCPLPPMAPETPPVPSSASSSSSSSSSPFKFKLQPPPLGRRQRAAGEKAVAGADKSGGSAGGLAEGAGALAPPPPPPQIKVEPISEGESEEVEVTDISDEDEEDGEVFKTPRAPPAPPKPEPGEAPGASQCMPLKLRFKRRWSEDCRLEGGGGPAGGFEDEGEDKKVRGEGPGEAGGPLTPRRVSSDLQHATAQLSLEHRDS
# Test: as above
# Settings: protein: recombinant; tags: N-terminal GST; dsDNA, one strand shown
# In short: as §1
row,Sequence,binding signal
1,GTCTAC,"1.07 fold enrichment (6-mer frequency, TF over GST control)"
2,CGCCCG,"1.09 fold enrichment (6-mer frequency, TF over GST control)"
3,AAGGCA,"1.04 fold enrichment (6-mer frequency, TF over GST control)"
4,TGGTGC,"1.11 fold enrichment (6-mer frequency, TF over GST control)"
5,CATACG,"1.13 fold enrichment (6-mer frequency, TF over GST control)"
6,ACATGG,"1.14 fold enrichment (6-mer frequency, TF over GST control)"
7,GTTGAT,"1.05 fold enrichment (6-mer frequency, TF over GST control)"
8,CATCCA,"1.01 fold enrichment (6-mer frequency, TF over GST control)"
9,ATGCCG,"1.01 fold enrichment (6-mer frequency, TF over GST control)"
10,CCGCTG,"1.03 fold enrichment (6-mer frequency, TF over GST control)"
11,ACCACC,"1.17 fold enrichment (6-mer frequency, TF over GST control)"
12,TGCCAA,"1.15 fold enrichment (6-mer frequency, TF over GST control)"
13,GCGCGC,"1.22 fold enrichment (6-mer frequency, TF over GST control)"
14,GTCCCA,"1.12 fold enrichment (6-mer frequency, TF over GST control)"
15,CCGATG,"1.1 fold enrichment (6-mer frequency, TF over GST control)"
16,CCATGC,"1.01 fold enrichment (6-mer frequency, TF over GST control)"

row,Sequence,binding signal
1,TCAACA,"1.03 fold enrichment (6-mer frequency, TF over GST control)"
2,GTCTTG,"1.15 fold enrichment (6-mer frequency, TF over GST control)"
3,ACCACA,"1.05 fold enrichment (6-mer frequency, TF over GST control)"
4,TGGACC,"1.11 fold enrichment (6-mer frequency, TF over GST control)"
5,GCCCAC,"1.09 fold enrichment (6-mer frequency, TF over GST control)"
6,CGGCCT,"1.06 fold enrichment (6-mer frequency, TF over GST control)"
7,GGTTTT,"1.24 fold enrichment (6-mer frequency, TF over GST control)"
8,CCACCT,"1.13 fold enrichment (6-mer frequency, TF over GST control)"
9,TTGGTC,"1.08 fold enrichment (6-mer frequency, TF over GST control)"
10,ACGTTG,"1.07 fold enrichment (6-mer frequency, TF over GST control)"
11,CCACAC,"1.08 fold enrichment (6-mer frequency, TF over GST control)"
12,AGCAAC,"1.11 fold enrichment (6-mer frequency, TF over GST control)"
13,AAAGCG,"1.13 fold enrichment (6-mer frequency, TF over GST control)"
14,ATGGTG,"1.13 fold enrichment (6-mer frequency, TF over GST control)"
15,TGCTGC,"1.07 fold enrichment (6-mer frequency, TF over GST control)"
16,CATCGC,"1.06 fold enrichment (6-mer frequency, TF over GST control)"

# Target: T2, ETV3L (Homo sapiens, UniProt Q6ZN32 1-361)
# T2 sequence: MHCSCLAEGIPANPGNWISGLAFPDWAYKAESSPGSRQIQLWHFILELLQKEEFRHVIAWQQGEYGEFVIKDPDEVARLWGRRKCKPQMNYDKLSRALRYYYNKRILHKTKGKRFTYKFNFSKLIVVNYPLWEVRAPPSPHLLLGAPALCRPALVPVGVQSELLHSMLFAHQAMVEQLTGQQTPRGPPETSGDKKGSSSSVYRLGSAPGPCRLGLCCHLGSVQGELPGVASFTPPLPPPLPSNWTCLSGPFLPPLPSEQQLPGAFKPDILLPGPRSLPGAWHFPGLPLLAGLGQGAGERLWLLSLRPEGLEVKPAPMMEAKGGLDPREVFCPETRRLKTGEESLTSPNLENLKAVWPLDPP
# Test: as above
# Settings: protein: recombinant; tags: N-terminal GST; dsDNA, one strand shown
# In short: as §1
row,Sequence,binding signal
1,GTCTAC,"1.26 fold enrichment (6-mer frequency, TF over GST control)"
2,GCCCCA,"1.12 fold enrichment (6-mer frequency, TF over GST control)"
3,CGCCCG,"1.26 fold enrichment (6-mer frequency, TF over GST control)"
4,AAGGCA,"1.04 fold enrichment (6-mer frequency, TF over GST control)"
5,TGGTGC,"1.05 fold enrichment (6-mer frequency, TF over GST control)"
6,CATACG,"1.12 fold enrichment (6-mer frequency, TF over GST control)"
7,TTGCCG,"1.11 fold enrichment (6-mer frequency, TF over GST control)"
8,ACATGG,"1.19 fold enrichment (6-mer frequency, TF over GST control)"
9,GTTGAT,"1.09 fold enrichment (6-mer frequency, TF over GST control)"
10,CCGCTG,"1.04 fold enrichment (6-mer frequency, TF over GST control)"
11,ACCACC,"1.08 fold enrichment (6-mer frequency, TF over GST control)"
12,TGCCAA,"1.21 fold enrichment (6-mer frequency, TF over GST control)"
13,GCGCGC,"1 fold enrichment (6-mer frequency, TF over GST control)"
14,GTCCCA,"1.13 fold enrichment (6-mer frequency, TF over GST control)"
15,CCGATG,"1.1 fold enrichment (6-mer frequency, TF over GST control)"
16,GCTGCC,"1.03 fold enrichment (6-mer frequency, TF over GST control)"
17,TCAACA,"1.09 fold enrichment (6-mer frequency, TF over GST control)"

row,Sequence,binding signal
1,GTCTTG,"1.04 fold enrichment (6-mer frequency, TF over GST control)"
2,ACCACA,"1.16 fold enrichment (6-mer frequency, TF over GST control)"
3,TGGACC,"1.13 fold enrichment (6-mer frequency, TF over GST control)"
4,GCCCAC,"1.04 fold enrichment (6-mer frequency, TF over GST control)"
5,CGGCCT,"1.07 fold enrichment (6-mer frequency, TF over GST control)"
6,GGTTTT,"1.08 fold enrichment (6-mer frequency, TF over GST control)"
7,CCACCT,"1.08 fold enrichment (6-mer frequency, TF over GST control)"
8,TTGGTC,"1.08 fold enrichment (6-mer frequency, TF over GST control)"
9,GGGTTC,"1.09 fold enrichment (6-mer frequency, TF over GST control)"
10,ACGTTG,"1.08 fold enrichment (6-mer frequency, TF over GST control)"
11,CCACAC,"1.11 fold enrichment (6-mer frequency, TF over GST control)"
12,TGGTCA,"1.1 fold enrichment (6-mer frequency, TF over GST control)"
13,AAAGCG,"1.04 fold enrichment (6-mer frequency, TF over GST control)"
14,ATGGTG,"1.04 fold enrichment (6-mer frequency, TF over GST control)"
15,TGCTGC,"1.34 fold enrichment (6-mer frequency, TF over GST control)"
16,CATCGC,"1.21 fold enrichment (6-mer frequency, TF over GST control)"
